High-throughput results: PubChem BioAssay, National Center for Advancing Translational Sciences (NCATS)
Pf growth 48h – inhibits P. falciparum growth in the first generation, 48 h. P. falciparum luciferase growth in erythrocytes, 48 h. Potency, µM (doses to about 28.7 µM), hits mostly inhibitors. hit rate 5.9% among 310,000
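Erythrocytes infected with P. falciparum carrying an integrated firefly luciferase reporter (2% hematocrit, 0.1% parasitemia final) were exposed to compounds in RPMI 1640 with 0.5% Albumax at 37 C, 5% CO2. Growth inhibition was scored as reduced luminescence.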
Shiga toxin inh – inhibitors of Shiga toxin in Vero cells | inhibition, % at 38.7 µM | Vero cells, Shiga toxin protein synthesis inhibition reporter | hit rate 9.2% among 290,000; in the data active = inhibition mostly above about 28%, no sharp cut-off; inactive = mostly below about 43%
LmPK inhibitor – LmPK (Leishmania mexicana) enzyme inhibition. hit rate 0.37% among 290,000. AID 1721. purified LmPK, Kinase-Glo ATP luminescence, 1 h. Potency, µM (series often up to 57.5 µM), hits mostly inhibitors
Target sequence (Q27686 whole entry, looked up): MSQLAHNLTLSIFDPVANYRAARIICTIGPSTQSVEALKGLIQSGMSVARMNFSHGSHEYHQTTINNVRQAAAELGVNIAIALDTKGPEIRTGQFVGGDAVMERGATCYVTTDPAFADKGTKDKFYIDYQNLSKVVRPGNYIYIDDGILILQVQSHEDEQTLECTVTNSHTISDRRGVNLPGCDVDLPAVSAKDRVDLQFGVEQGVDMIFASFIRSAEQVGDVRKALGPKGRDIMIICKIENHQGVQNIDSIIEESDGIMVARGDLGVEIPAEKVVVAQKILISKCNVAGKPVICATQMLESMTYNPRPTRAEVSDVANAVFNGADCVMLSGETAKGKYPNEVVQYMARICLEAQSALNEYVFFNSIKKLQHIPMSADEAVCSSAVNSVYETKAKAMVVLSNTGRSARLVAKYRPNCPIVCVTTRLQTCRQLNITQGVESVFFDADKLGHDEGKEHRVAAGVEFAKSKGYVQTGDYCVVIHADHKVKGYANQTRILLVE
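ATP generated from ADP (0.1 mM) and PEP (0.5 mM) by 0.1 nM LmPK over 1 h at room temperature (pH 7.2 imidazole buffer) was detected by coupled luciferase luminescence. Values were normalized to uninhibited and no-enzyme wells.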
CHX counter – counter-screen for Shiga toxin inhibitors: cycloheximide protein synthesis inhibition; cell reporter, cycloheximide protein synthesis inhibition counterscreen; max response, %; hit rate 12% among 300,000; in the data active = max response mostly above about 13%, no sharp cut-off; inactive = mostly below about 14%; note: read at 38.3 µM for the half of the compounds with a filed dose
Pf growth 96h – inhibits malaria parasite growth, 96 h. P. falciparum luciferase reporter growth, 96 h. Potency, µM (top dose mostly 28.7 µM), usual class: inhibitors. hit rate 6.9% among 320,000. AID 504834
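Parasite growth measured via integrated firefly luciferase reporter in P. falciparum. Infected erythrocytes at 2% hematocrit, 0.05% parasitemia final were treated 96 hours at 37 C under 5% CO2, and luminescence was read.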
Of the large screens only hits and unclear results are named; the others gave an inactive call; ! = not confirmed by another sample. This is a sample that favours compounds with a hit; in the whole collection about 22% have one here. Unless noted, calls come from the whole dose curve; as a rule, active = well fitted inhibition curve with a large enough effect; inconclusive = small, poorly fitted or top-dose-only effect, or another doubt; inactive = no such curve, though single readings can be large or run the other way.

Cc1cc(=O)n2cc(-c3ccccc3)nc2[nH]1	CHX counter 22
COCCNC(=O)c1c(NC(=O)c2ccc(Br)o2)n(Cc2ccccc2)c2nc3ccccc3nc12	Pf growth 48h 13µM, Pf growth 96h inconclusive
CCOC(=O)Nc1ccc(C(=O)Oc2ccccc2)c(O)c1	Shiga toxin inh 104, CHX counter 37
N#Cc1ccc(C(=O)Nn2cnnc2)cc1	none
Cc1onc(-c2c(F)cccc2Cl)c1C(=O)Nc1cccc2nsnc12	Pf growth 48h inconclusive, Pf growth 96h inconclusive
Cc1ccc(S(=O)(=O)Cc2ccc(C(=O)N3CCC(C(N)=O)CC3)o2)cc1	Pf growth 96h 10µM
Cc1cc(NC(=O)CSC2=NS(=O)(=O)c3cc(F)ccc3N2)no1	none (no result: Shiga toxin inh, LmPK inhibitor, CHX counter)
FC(F)(F)c1cc(-c2ccccc2)nc(N2CCCCC2)n1	none
Cc1ccc(C)c(C(=O)CCC(=O)Nc2ccc(F)cc2)c1	Pf growth 96h inconclusive
O=C(NCc1cccnc1)Nc1ccc([N+](=O)[O-])cc1	Pf growth 96h inconclusive
CC(C)(C)c1ccc(C(=O)NCC2CCCN2S(=O)(=O)c2ccccc2)cc1 (stereo not given)	Pf growth 48h 9.3µM, Pf growth 96h 13µM (no result: Shiga toxin inh, LmPK inhibitor, CHX counter)
CCN(CC)c1ccc(/C=N/Nc2nc3ccccc3[nH]2)cc1	Pf growth 48h 1.9µM, Shiga toxin inh 110, CHX counter 37, Pf growth 96h 2.6µM
O=C(COc1cccc(Cl)c1)Nc1ccc2c(c1)CCC2	Shiga toxin inh 78, CHX counter 38
CC(C)c1cccc(C(C)C)c1OCCn1ccnc1	Pf growth 48h 13µM
Cn1cc([N+](=O)[O-])c(C(=O)N/N=C/c2ccc3c(c2)OCO3)n1	Shiga toxin inh 43, CHX counter 20, Pf growth 96h inconclusive
CS(=O)(=O)c1ccccc1-c1nnc(NC(=O)Cc2ccccc2)o1	Pf growth 96h inconclusive
CCOC(=O)Nc1ccc(C(=O)/C=C/c2ccccc2)cc1	CHX counter 22, Pf growth 96h inconclusive
Cc1c(C(=O)N2CCN(c3ncccn3)CC2)oc2ccc(Cl)cc12	none (no result: Shiga toxin inh, LmPK inhibitor, CHX counter)
CCc1nnc(NC(=O)c2ccc(S(=O)(=O)N3CCc4ccccc4C3)cc2)s1	none
CC(C)CN(C(=O)c1ccc(C(F)(F)F)cc1)c1c(N)n(CC(C)C)c(=O)[nH]c1=O	none
O=C(/C(=C(\[O-])c1ccccc1)[n+]1ccc2ccccc2c1)c1ccc(Cl)cc1	Pf growth 48h inconclusive, Shiga toxin inh 68.2, Pf growth 96h inconclusive
Cc1cc(NC(=O)C(C)SCC(=O)Nc2ccccc2N2CCCC2)no1 (stereo not given)	Pf growth 48h inconclusive (no result: Shiga toxin inh, LmPK inhibitor, CHX counter)
CN(C)/C=N/C(=S)Nc1ccc(Cl)c(Cl)c1	Shiga toxin inh 111, CHX counter 40
Cc1cccc(CNC(=O)c2cc(S(=O)(=O)N3CCOCC3)cn2C)c1	none
O=C(Nc1ccc(C(=O)Oc2ccccc2)c(O)c1)c1ccccc1	Pf growth 48h inconclusive, Shiga toxin inh 82, CHX counter 28
COc1ccc(C(=O)On2c(-c3ccc(Br)cc3)nc3ccccc3c2=O)cc1	Shiga toxin inh 93, CHX counter 32
Cn1c(N)c(S(=O)(=O)N2CCN(c3ccccc3)CC2)c(=O)n(C)c1=O	none
Cc1cc2occ(CC(=O)NNC(=O)c3ccccc3)c2cc1C	CHX counter 9.9, Pf growth 96h inconclusive
Cc1ccc(S(=O)(=O)Nc2ccccc2C(=O)N2CCCCC2)cc1	Pf growth 96h inconclusive
Cc1ccc(S(=O)(=O)N2CCC(C(=O)NCCCOC(C)C)CC2)cc1	none
Cc1cc(C)c(C)c(OCCNCc2ccccc2)c1	Pf growth 96h 12µM
C/C(=N\NC(=O)Cc1ccccc1)c1ccc(Cl)s1	Pf growth 96h inconclusive
COc1ccc(-c2nc(NC(=O)Cn3ccc(C(F)(F)F)n3)sc2C)cc1	Pf growth 96h 13µM (no result: Pf growth 48h)
CCC(=NCc1ccccc1)c1c(C(F)(F)F)[nH]n(-c2nc3ccccc3s2)c1=O	CHX counter 20.7 (no result: Pf growth 48h)
COC(=O)C1=C(c2ccc(OC(F)(F)F)cc2)C[C@@H]2CC[C@H]1N2C(=O)NCCOc1ccccc1Cl	Pf growth 48h 10µM, Pf growth 96h inconclusive (no result: Shiga toxin inh, LmPK inhibitor, CHX counter)
O=C(O)C1CCN(C(=O)c2ccccc2N2C(=O)[C@@H]3Cc4c([nH]c5ccccc45)C(c4cccc(Cl)c4)N3C2=O)CC1 (stereo not given in full)	Pf growth 48h inconclusive, Pf growth 96h 9.3µM
CC(C)CC(NC(=O)C(COC(C)(C)C)NC(=O)C(Cc1ccc(O)cc1)NC(=O)C(CO)NC(=O)C(Cc1c[nH]c2ccccc12)NC(=O)C(Cc1cnc[nH]1)NC(=O)C1CCC(=O)N1)C(=O)NC(CCCN=C(N)N)C(=O)N1CCCC1C(=O)NNC(N)=O (stereo not given)	none (no result: LmPK inhibitor)
COc1cccc(-c2c(C(=O)N/N=C(\C)c3cccnc3)nnn2-c2nonc2N)c1	none
CC(C)(C)c1ccc(C(=O)NC2CCN(Cc3ccccc3)CC2)cc1	Pf growth 48h inconclusive, Pf growth 96h 3.3µM
O=C(NC1CCN(CCc2c[nH]c3ccccc23)CC1)c1ccccc1	Pf growth 48h 15µM!, Pf growth 96h 12µM
Cc1cc(C)c2nc(NNC(=O)c3ccc(S(=O)(=O)N4CCc5ccccc5C4)cc3)sc2c1	Pf growth 48h 2.3µM, Pf growth 96h 3.7µM
CCSc1nnc([C@@H](N)Cc2c[nH]c3ccccc23)o1	none
O=C(NCc1ccco1)c1ccc2ccccc2c1	Shiga toxin inh 79, CHX counter 36
c1ccc(-c2ncc3c(ccc4ccccc43)n2)cc1	Shiga toxin inh 74, CHX counter 58
CCOc1ccc(NC(=O)NC2(C(=O)NCc3ccco3)CCCCC2)cc1	none
CCOC(=O)N1CCN(C(=O)/C(=C/c2ccc(Br)cc2)NC(=O)c2ccc(OC)cc2)CC1	Pf growth 48h inconclusive, Pf growth 96h inconclusive
CCCN(C(=O)CCNC(=O)Cn1cnc2ccccc2c1=O)c1cccc(Cl)c1	none
COc1ccc2[nH]c3c(NCCCOC(C)C)ncnc3c2c1	LmPK inhibitor inconclusive, CHX counter 44
O=C1CCCN1C(=O)COc1ccccc1[N+](=O)[O-]	none (no result: Shiga toxin inh, LmPK inhibitor, CHX counter)
COC(=O)[C@@H](NC(=O)NCCC1=CCCCC1)C(C)C	none
O=C(c1cc2sccc2n1Cc1ccccc1)N1CCN(c2nc3ccccc3s2)CC1	Pf growth 48h inconclusive, Pf growth 96h inconclusive
C#CCCc1cscc1/C=[N+](\[O-])c1ccc(C(=O)OCC)cc1	Pf growth 48h 8.28µM, Pf growth 96h inconclusive (no result: Shiga toxin inh, LmPK inhibitor, CHX counter)
O=S(=O)(Cc1ccccc1)NCc1cccnc1	none
O=C(OCC#Cc1c(COC(=O)c2ccccc2)nnn1Cc1ccccc1)c1ccccc1	Pf growth 48h inconclusive
CC(C)[C@H](NS(=O)(=O)c1ccc(Cl)cc1)C(=O)OCC(=O)c1c(N)n(C)c(=O)n(C)c1=O	none (no result: Shiga toxin inh, LmPK inhibitor, CHX counter)
CCCn1c(=O)c2ccccc2n2c(SCc3nc4ccccc4s3)nnc12	Shiga toxin inh 142, CHX counter 31, Pf growth 96h 10µM
Clc1cccc(CNCCCSc2ncccn2)c1Cl	none
N=c1oc2cc(O)ccc2cc1C(=O)Nc1ccc(Br)cc1	Shiga toxin inh 41, CHX counter 29, Pf growth 96h 0.74µM
Cc1ccc(S(=O)(=O)Nc2c(C)cc(C)nc2Cl)cc1	Pf growth 96h 2.6µM
